Six1-Eya2 blk: qHTS Assay for Inhibitors of the Six1/Eya2 Interaction | AlphaScreen GST-Six1/His-Eya2 binding, biochemical; hits give low values | Homeobox protein SIX1 (Homo sapiens) + Protein phosphatase EYA2 (Homo sapiens), … | hit rate 0.56% among 360,000 | activity change, % (test concentration not listed); in the data active = activity change below about -65%; inconclusive = mostly about -30% to -63%; note: % is set by controls: 0 for no effect and ±100 for the full control effect
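AlphaScreen with GST-Six1 and His-Eya2 (5X mix: 250 nM and 500 nM), glutathione donor and nickel acceptor beads; buffer 50 mM Tris pH 8.0, 300 mM NaCl, 1 mM TCEP; 1 h at 37 C in the dark.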
CtBP-E1A inh: qHTS Assay for Inhibitors of the CtBP/E1A Interaction; CtBP / adenovirus E1A interaction (AlphaScreen); hit rate 0.49% among 340,000; AID 651724, 2012; AlphaScreen GST-E1A/His-CtBP binding, 1536-well; hits give low values; activity change, % (no concentration beside the values); in the data active = activity change below about -65%; inconclusive = mostly about -30% to -63%; note: % is set by controls: 0 for no effect and ±100 for the full control effect
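In 5 uL wells, 23 nL compound meets equimolar GST-E1A and His-CtBP (5X stock 125 nM each) for 2 h, 37 °C. Beads (5X, 50 ug/mL) then 1 h, 37 °C, dark.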
JMJD2A Tudor: qHTS Assay for Inhibitors of JMJD2A-Tudor Domain. hit rate 4.4% among 390,000. Lysine-specific demethylase 4A (Homo sapiens), O75164. Potency, µM (top dose mostly 114 µM), without a hit: at the highest dose activity change, negative = inhibition, usual class: inhibitors. AlphaScreen JMJD2A-Tudor / H3K4me3 peptide binding; note: potency is the fitted concentration of half-maximal effect; % is set by controls: 0 for no effect and ±100 for the full control effect; nearly all actives have a fitted effect of over 50% in size
BAZ2B block: qHTS Assay for Inhibitors of BAZ2B; Bromodomain adjacent to zinc finger domain protein 2B (Homo sapiens), Q9UIF8; AlphaScreen BAZ2B-H3K14Ac peptide displacement; Potency, µM (titrated, usually from 114 µM), inactives show at the highest dose activity change, negative = inhibition, actives largely listed as inhibitors; hit rate 4.4% among 360,000; AID 504333, 2011; note: potency is the fitted concentration of half-maximal effect; % is set by controls: 0 for no effect and ±100 for the full control effect; nearly all actives have a fitted effect of over 60% in size
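AlphaScreen luminescence quantifies BAZ2B engagement of H3K14Ac peptide; the protein and biotinylated peptide are both at 50 nM final, buffer PBS pH 7.4 with 0.01% Tween-20, all steps at room temperature.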
G9a inh: qHTS Assay for Inhibitors of Histone Lysine Methyltransferase G9a. Histone-lysine N-methyltransferase EHMT2 (Homo sapiens), Q96KQ7. G9a H3K9 monomethylation, AlphaScreen, 2 h. Potency, µM (series often up to 102 µM), inactives show at the top dose activity, negative = inhibition, hits mostly inhibitors. hit rate 8.8% among 350,000; note: potency is the fitted concentration of half-maximal effect; % is set by controls: 0 for no effect and ±100 for the full control effect; nearly all actives have a fitted effect of over 75% in size
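AlphaScreen detection with an anti-monomethyl H3K9 antibody quantified product after a 2 h room-temperature reaction containing 500 nM biotinylated H3K9 peptide, 20 µM SAM and 20 nM enzyme, which had been preincubated 15 min with compound.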
HP1b chromo inh: HTS for Inhibitors of HP1-beta Chromodomain Interactions with Methylated Histone Tails; AlphaScreen HP1-beta / biotin-H3K9me3 peptide binding; AID 540317, 2011; hit rate 0.56% among 390,000; Potency, µM (titrated, usually from 114 µM), without a hit: top-dose activity change, negative = inhibition, most hits filed as inhibitors; note: potency is the fitted concentration of half-maximal effect; nearly all actives have a fitted effect of over 70% in size
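AlphaScreen: HP1-beta (50 nM) preformed 30 min with biotin-H3(1-18)K9me3 peptide (50 nM) in PBS pH 7.4, 0.01% Tween-20. Compound added for 30 min at RT, then streptavidin donor/nickel chelate acceptor beads (10 ug/mL) for 30 min.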
Starred values were filed as active, the others as inactive; u = inconclusive; x = no result shown; ! = a repeat was not active; [ ] = remark or other dose. Shown are actives, neighbours in structure and some others; about 10% of the full set was active somewhere. Unless noted, calls come from the whole dose curve; as a rule, active = well fitted inhibition curve with a large enough effect; inconclusive = small, poorly fitted or top-dose-only effect; inactive = no such curve, though single readings can be large or run the other way.

SMILES	Six1-Eya2 blk	CtBP-E1A inh	JMJD2A Tudor	BAZ2B block	G9a inh	HP1b chromo inh
O=C(CCCCCC(=O)N(CCO)CCO)N(CCO)CCO	13.8	2.0	-12.3%[11.4 µM]	-2.1%	39.8µM*	32.5%
CCc1nnc(NC(=O)C(=O)c2cc(C)n(-c3ccccc3)c2C)s1	x	x	1.3%	-27.3%	-14.1%[59 µM]	7.1%
CCCCn1c(N)c(N(CCOC)C(=O)C2CCN(C(=O)c3ccc(F)cc3)CC2)c(=O)[nH]c1=O	10.0	-7.4	-3.4%	-6.3%	-29.1%	8.8%
Oc1ccc(/C=N/Nc2ccc3ccccc3c2)c(O)c1	-4.4	3.0	u	u	6.31µM*	u
Cc1ccc(N2C(SCC(=O)O)=NC(=Nc3cccc(C)c3)C23CCCC3)cc1	-0.7	-0.3	10µM*	20µM*	-46.3%	14.1µM*
CCCCN(C)C(=O)CN1C(=O)CCn2nc(-c3cn(C)c4ccccc34)cc21	x	x	-17.9%	-34.1%	11.9%[59 µM]	2.1%[57 µM]
COc1ccc(-c2cc(C(F)(F)F)n3nc(C(=O)Nc4sc5c(c4C(=O)OC(C)C)CCC(C)C5)cc3n2)cc1 (centres undefined)	x	x	1.6%	3.4%	-21.6%[59 µM]	36.2%
NC(=O)CC[C@@H]1NC(=O)[C@H](CO)NC(=O)c2cc([N+](=O)[O-])cc(I)c2NCC[C@@H](C(N)=O)NC(=O)[C@H](Cc2ccc(O)cc2)NC1=O	x	x	x	56.2µM*	7.94µM*	x
Oc1c(C(c2cccc(Cl)c2)N2CCOCC2)sc2nc(-c3ccco3)nn12 (centres undefined)	x	x	-7.8%	-11.5%	-26.2%[59 µM]	30.1%
CCOC(=O)c1c(C)[nH]c(C)c1S(=O)(=O)N1CCC(C(=O)NCc2cccc(OC)c2)CC1	x	x	-11.7%	-0.5%	-2.3%[59 µM]	11.2%
O=C(N/N=C/c1ccc(O)c(Br)c1)c1cc2c(ccc3ccccc32)o1	-3.7	-7.2	-11.2%	-5.7%	-2.3%[0.501 µM]	37.0%
N#C/C(=C\c1cc2ccccc2nc1N1CCCCC1)C(N)=O	-21.3	-11.9	-6.6%	-7.9%	3.1%[59 µM]	34.3%
Cc1ccc(Nc2nc(-c3ccc(S(=O)(=O)N4CCCC4)cc3)cs2)cc1C	-13.1	-6.6	u	u	44.7µM*	-0.1%
Cc1ccc2nc(N3C(=O)C(O)=C(C(=O)c4ccco4)C3c3ccc(C)o3)sc2c1 (centres undefined)	-11.2	-26.1	10µM*	50.1µM*	39.8µM*	-8.4%[57 µM]
O=S(=O)(Cc1ccccc1)NCc1ccccn1	2.5	6.6	3.55µM*	-11.5%	u	7.9%
Cc1cc(C(=O)c2ccccc2)cc(C)c1O	-86.1*	-23.1	-3.4%	x	x	25.1%
CCS(=O)(=O)Nc1cccc(C2=NN(S(=O)(=O)c3ccc(F)cc3)C(c3cccs3)C2)c1 (centres undefined)	-20.7	-17.9	-14.0%	-11.2%	-29.1%[59 µM]	31.1%
CCOc1cc(CNCc2ccccn2)cc(Cl)c1OCC	u	u	56.2µM*	50.1µM*	x	19.3%
CCOc1ccc(NC(=O)Cn2nc(Cc3cccnc3)c3ccccc3c2=O)cc1	x	x	-15.2%	-25.2%	-0.9%[59 µM]	42.2%
O=C(NC1CC1)C1CC(=O)N(c2cccc(Cl)c2)C1 (centres undefined)	-0.6	2.4	-2.9%	-37.8%	25.1µM*	42.6%
COc1ccc(C2NC(C(=O)O)Cc3c2[nH]c2ccccc32)cc1OC (centres undefined)	0.8	-4.4	3.16µM*	2.9%	u	u
CCC(C)n1c(=O)c2sccc2n2c(CCCC(=O)N3CCN(c4ccccc4)CC3)nnc12 (centres undefined)	x	x	-1.5%	-19.1%	-25.7%[59 µM]	32.4%
COc1ccc(CCn2c(C)ccc2C)cc1OC	x	x	x	-8.2%	-6.4%[59 µM]	x
COc1cc(NC(=O)Cn2ncc3c([nH]c4ccc(C)cc43)c2=O)cc(OC)c1OC	x	x	-13.3%	-1.8%[57.1 µM]	2.0%[59 µM]	24.0%
COc1ccc(CCNC(=O)c2cc(S(=O)(=O)N3CCCC(C)C3)cn2C)cc1OC (centres undefined)	x	x	-12.5%	-12.8%	-2.8%[59 µM]	23.6%[57 µM]
CCOC(=O)C1CCCN(CC(=O)c2ccc(F)cc2)C1 (centres undefined)	2.6	-16.4	3.55µM*	20µM*	u	u

Source: PubChem BioAssay (National Center for Advancing Translational Sciences (NCATS))
